{
  "source": "PubChem BioAssay AID1259343",
  "about": "(VanderVen Lab, College of Veterinary Medicine, Cornell …, 2017)",
  "note": "The whole screen tested about 6,200 compounds, of which about 2,900 (47%) were called active. Cut-off read from the data, not from the text of the source: active = inhibition above about 50%; inactive = the rest. So high a share suggests a set chosen from earlier hits. The list shows a part of the results.",
  "data": [
    {"assay": "Mycobacterium tuberculosis growth inhibition, primary screen (AID 1259343)", "conditions": "inhibition: at 10 µM, hits give high values; outcome: 10 uM", "values": [
      {"smiles": "CCCCCC(=O)NN=Cc1ccc([N+](=O)[O-])cc1", "inhibition": "100% (active)"},
      {"smiles": "N#CCc1ccc(Oc2ccc(C(=O)O)cc2)cc1", "inhibition": "34.3% (inactive)"},
      {"smiles": "c1ccc(-c2noc3nc(OCc4ccccn4)ccc23)cc1", "inhibition": "50.7% (active)"},
      {"smiles": "CC(C)c1nc(CNC(=O)c2cc(COc3c(F)cccc3F)on2)cs1", "inhibition": "23.3% (inactive)"},
      {"smiles": "COC(=O)c1cc(C=O)c2ccc3ccccc3n12", "inhibition": "27.1% (inactive)"},
      {"smiles": "O=C(NC(=S)NC1CCCCCCC1)c1ccco1", "inhibition": "63.9% (active)"},
      {"smiles": "COc1ccc(F)cc1Oc1ccc2c(C3CC3)noc2n1", "inhibition": "30% (inactive)"},
      {"smiles": "CS(=O)(=O)c1nc(-c2ccccc2)cc(C(F)(F)F)n1", "inhibition": "99.7% (active)"},
      {"smiles": "COc1ccc(-c2nc(C=CC(=O)N3CCCC4CCCCC43)cs2)cc1", "note": "(configuration not stated)", "inhibition": "62.1% (active)"},
      {"smiles": "Cc1cc(NC(=O)COc2ccc(C3=CCN(C(N)=O)CC3)cc2)ccc1Br", "inhibition": "-21.6% (inactive)"},
      {"smiles": "CC(C)n1c(=O)[nH]c2ccccc21", "inhibition": "19.6% (inactive)"},
      {"smiles": "CNC(=O)C(C#N)C(=O)CCc1cccc(OC2CCCC2)c1", "note": "(configuration not stated)", "inhibition": "54.1% (active)"},
      {"smiles": "COc1ccccc1-c1cc(C(=O)O)nc2cc(-c3ccc(Cl)cc3)nn12", "inhibition": "43.3% (inactive)"},
      {"smiles": "Cc1cc(Cl)ccc1C(=O)C1CCCN(Cc2ccc(C#CCCO)cc2)C1", "note": "(configuration not stated)", "inhibition": "77.5% (active)"},
      {"smiles": "O=C(NCCc1ccc2c(c1)OCCO2)C12CC3CC(CC(C3)C1)C2", "inhibition": "45.1% (inactive)"},
      {"smiles": "Cc1cccc(OCCN(C)C(=O)/C=C/c2ccc3c(c2)OCO3)c1", "inhibition": "34.9% (inactive)"},
      {"smiles": "COc1ccc(-c2cc(C(F)(F)F)nc(S(C)(=O)=O)n2)cc1", "inhibition": "101% (active)"},
      {"smiles": "CC(=O)Oc1ccc2c(=O)c(Oc3ccc(F)cc3)c(C(F)(F)F)oc2c1", "inhibition": "18.9% (inactive)"},
      {"smiles": "N#Cc1ccc(S(=O)(=O)N2CCC(Cc3ccc(F)cc3)CC2)cc1", "inhibition": "60.9% (active)"},
      {"smiles": "Cc1ccc(C(=O)c2ccc(CC(=O)O)n2C)cc1", "inhibition": "52.8% (active)"},
      {"smiles": "Oc1c(Cl)cc(Cl)cc1C1=NNC(c2ccccc2F)C1", "note": "(configuration not stated)", "inhibition": "38.9% (inactive)"},
      {"smiles": "CCC(C)(C)C1CCC2(CC1)NCCc1c2[nH]c2ccccc12", "note": "(configuration not stated)", "inhibition": "0.19% (inactive)"},
      {"smiles": "Cc1nnc(NC(=O)c2ccc(C(F)(F)F)cc2)o1", "inhibition": "101% (active)"},
      {"smiles": "CCCSc1nsc(SCCC)c1C#N", "inhibition": "97.4% (active)"},
      {"smiles": "COc1cccc(-c2cc3c(Nc4ccc5c(c4)OCCO5)nccc3n2C)c1", "inhibition": "61.1% (active)"},
      {"smiles": "Cc1cc(CC(=O)NC2CC2c2ccc(Br)cc2)no1", "note": "(configuration not stated)", "inhibition": "13.2% (inactive)"},
      {"smiles": "O=C(O)c1sc(Cl)cc1/C=C\\c1ccccc1", "inhibition": "4.33% (inactive)"},
      {"smiles": "CCOC(=O)c1ccc(N2CN=c3sc(=Cc4ccccc4)c(=O)n3C2)cc1", "inhibition": "88.9% (active)"},
      {"smiles": "CNc1ccc(-c2ccc(CC#N)cc2)cn1", "inhibition": "38.5% (inactive)"},
      {"smiles": "O=C(Nc1ccc(-c2ccccc2)cc1Cl)C1CC1", "inhibition": "92.4% (active)"},
      {"smiles": "O=C(NCC1CCCO1)C12CC3CC(CC(C3)C1)C2", "note": "(configuration not stated)", "inhibition": "81.2% (active)"},
      {"smiles": "O=C(Cc1csc(COc2ccc(Cl)cc2)n1)NC12CC3CC(CC(C3)C1)C2", "inhibition": "49.5% (inactive)"},
      {"smiles": "C=CCN=c1scc(-c2ccc(Br)cc2)n1N=Cc1cccnc1", "inhibition": "-5.61% (inactive)"},
      {"smiles": "O=c1cc(C(F)(F)F)c2ccc(OS(=O)(=O)c3ccc(F)c(F)c3)cc2o1", "inhibition": "1.62% (inactive)"},
      {"smiles": "O=C(NC(=S)NC1C2CC3CC(C2)CC1C3)c1cccs1", "note": "(configuration not stated)", "inhibition": "56.9% (active)"},
      {"smiles": "CCOc1ccc(OCCOc2ccccc2[N+](=O)[O-])cc1", "inhibition": "97.3% (active)"},
      {"smiles": "Cc1ccccc1N1CCN(Cc2ccc(C#CCO)s2)C(C)C1", "note": "(configuration not stated)", "inhibition": "76.9% (active)"},
      {"smiles": "COc1ccc(-c2noc(CSc3nnnn3C3CCCC3)n2)cc1", "inhibition": "41% (inactive)"},
      {"smiles": "O=S(=O)(Nc1ccc2c(c1)CCC2)c1ccc(Br)cc1", "inhibition": "32.5% (inactive)"},
      {"smiles": "CCCCCCCCCCCCC[N+](C)(C)Cc1ccccc1", "inhibition": "70.2% (active)"},
      {"smiles": "Clc1ccc(CSc2nnc(-c3ccco3)o2)cc1Cl", "inhibition": "88% (active)"},
      {"smiles": "CC(C)CSc1ncnc2c1cnn2-c1ccccc1", "inhibition": "59.5% (active)"},
      {"smiles": "Cc1cc(NC(=O)c2ccc(-c3ccccc3)cc2)n(-c2nc(C)c(C)c(=O)[nH]2)n1", "inhibition": "100% (active)"},
      {"smiles": "CC(C)(C)NC(=O)[C@H]1CC[C@H]2[C@@H]3CC[C@H]4NC(=O)C=C[C@]4(C)[C@H]3CC[C@]12C", "inhibition": "86.4% (active)"},
      {"smiles": "O=[N+]([O-])c1ccc(NN=C2C3CC4CC2CC(O)(C4)C3)c([N+](=O)[O-])c1", "inhibition": "25.5% (inactive)"},
      {"smiles": "Cc1c(C(=O)NCc2ccc(Cl)c(Cl)c2)sc(=O)n1Cc1ccc(F)cc1", "inhibition": "17.9% (inactive)"},
      {"smiles": "COc1ccc(-n2nnnc2SCCOc2ccc(Br)cc2)cc1", "inhibition": "inactive"},
      {"smiles": "NC(=O)c1cc(Cl)ccc1OCc1ccccc1Br", "inhibition": "1.54% (inactive)"},
      {"smiles": "N#Cc1cccc(S(=O)(=O)Nc2cc(C(F)(F)F)ccc2-n2cccn2)c1", "inhibition": "33.2% (inactive)"},
      {"smiles": "Oc1ccc(N=Nc2nn[nH]n2)c(O)c1", "inhibition": "61.7% (active)"},
      {"smiles": "Cc1ccc(CNc2ncnc3[nH]ncc23)o1", "inhibition": "99.6% (active)"},
      {"smiles": "COc1cccc(OC)c1OCCOc1ccc(C)cc1Br", "inhibition": "76.4% (active)"},
      {"smiles": "COCCN=c1scc(-c2ccco2)n1N=Cc1cc(Br)c(O)c(OC)c1", "inhibition": "15.7% (inactive)"},
      {"smiles": "O=S(=O)(Nc1nc2ccccc2s1)c1ccc(Cl)s1", "inhibition": "93.7% (active)"},
      {"smiles": "Cc1c(C(=O)O)cnn1-c1ccc(Br)cc1", "inhibition": "39.2% (inactive)"},
      {"smiles": "COc1ccc(C=CC(=O)c2ccc3ccccc3c2)cc1", "inhibition": "60.1% (active)"},
      {"smiles": "CCOC(=O)NC(=O)COC(=O)C1(Cc2ccccc2)CCCCC1", "inhibition": "51.4% (active)"},
      {"smiles": "O=C(O)c1ccc(OS(=O)(=O)c2ccc(Cl)c(Cl)c2)cc1", "inhibition": "35.4% (inactive)"},
      {"smiles": "COC(=O)C1C(c2ccccc2)C2(c3ccccc3)C(C)(C)C12C(=O)OC", "note": "(configuration not stated)", "inhibition": "10.3% (inactive)"},
      {"smiles": "CCCc1c(C(=O)O)c(C2CC2)nn1-c1ccc(OC)cc1", "inhibition": "17.7% (inactive)"},
      {"smiles": "O=C(O)c1cn(Cc2cccc(F)c2)nc1OCc1cccc(F)c1", "inhibition": "29.7% (inactive)"},
      {"smiles": "Cc1ccc(CSc2nc(CC(=O)NCc3ccccc3)cs2)cc1", "inhibition": "62.1% (active)"},
      {"smiles": "OC(c1cn2cc(-c3ccc(F)cc3)nc2s1)(C(F)(F)F)C(F)(F)F", "inhibition": "15.3% (inactive)"},
      {"smiles": "Cn1c(Cl)cnc1C1CC(c2cc(Cl)ccc2O)=NN1", "note": "(configuration not stated)", "inhibition": "101% (active)"},
      {"smiles": "S=C(NCC1CCCO1)N1CCc2ccccc2C1", "note": "(configuration not stated)", "inhibition": "19.9% (inactive)"},
      {"smiles": "O=S(=O)(c1ccc(F)cc1)N1CCN(c2ccnc3cc(Cl)ccc23)CC1", "inhibition": "3.02% (inactive)"},
      {"smiles": "CC1=C(C#N)C(C(F)(F)F)(C(F)(F)F)N=C(C2CCCCC2)N1", "inhibition": "11.3% (inactive)"}
    ]}
  ]
}
